Source: PubChem BioAssay (NCI)
Values joined by “and” are separate entries in the source; they are usually repeats but may differ in a detail not shown here. Identical values can stand only once. Compounds without any hit were thinned out: in the full panel of roughly 79,000, 15% have a hit. Where a structure was tested more than once in an assay, its records may differ in their call. Active and inactive are the calls of the source. No stated cut-off is given here; in the data, active means growth inhibition above about 70%; inactive means the rest.

What was measured:
[1] = NCI Yeast Anticancer Drug Screen. Data for the rad50 strain (AID 155);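 further: 0% = growth of vehicle-only cultures of the same strain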; conditions: S. cerevisiae rad50 strain growth inhibition; at 50.0 µM; stronger effect = higher value
In short: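 Cells are treated with compound, grown, and their growth is then scored against vehicle-only cultures of the same repair-deficient yeast strain.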

[2] = NCI Yeast Anticancer Drug Screen. Data for the mec2-1 strain (AID 157); conditions: S. cerevisiae mec2-1 strain, at 50.0 µM, stronger effect = higher value
In short: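 Growth inhibition is read against vehicle-treated controls after compound exposure of the mec2-1 yeast strain, which is defective in DNA damage repair or cell cycle control.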

[3] = NCI Yeast Anticancer Drug Screen. Data for the sgs1 mgt1 strain (AID 161);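 further: 0% = growth of cultures given vehicle only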; conditions: S. cerevisiae sgs1 mgt1 strain, at 50.0 µM, stronger effect = higher value
In short: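 Yeast cells carrying a defined DNA-repair defect were exposed to test compounds. Growth inhibition was measured relative to vehicle-treated controls.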

[4] = NCI Yeast Anticancer Drug Screen. Data for the cln2 rad14 strain (AID 165);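 further: 0% = growth equal to vehicle treated cultures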; conditions: S. cerevisiae cln2 rad14 strain, at 50.0 µM, stronger effect = higher value
In short: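 Growth inhibition, relative to vehicle-treated controls, is the read-out. The test organism is a yeast strain with defined genetic alterations, cln2 rad14.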

[5] = NCI Yeast Anticancer Drug Screen. Data for the bub3 strain (AID 167); conditions: S. cerevisiae bub3 mutant strain, at 50.0 µM, stronger effect = higher value
In short: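 Part of a panel of yeast mutants defective in DNA damage repair or cell cycle regulation. Each strain is grown with compound, and inhibition is calculated relative to solvent-treated cultures.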

[6] = NCI Yeast Anticancer Drug Screen. Data for the mlh1 rad18 strain (AID 175); conditions: S. cerevisiae mlh1 rad18 strain growth inhibition; at 50.0 µM; stronger effect = higher value
In short: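 Cells of a genetically altered yeast strain, deficient in DNA damage repair, were treated with compound. Their growth was then compared with that of vehicle-treated cultures to give inhibition.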

| Compound | growth inhibition [1] | growth inhibition [2] | growth inhibition [3] | growth inhibition [4] | growth inhibition [5] | growth inhibition [6] |
| --- | --- | --- | --- | --- | --- | --- |
| C#CCOC(=O)C=[N+]=[N-] | -11.7% (inactive) | -6.75% (inactive) | -10.6% (inactive) | 14.7% (inactive) | 3.85% (inactive) | -2.1% (inactive) |
| O=C(c1ccccc1)C1C(C(=O)c2ccccc2)N1C1CCCCC1 (stereo not given) | 81.8% (active) | 32% (inactive) | 14.8% (inactive) | 2.3% (inactive) | 84.5% (active) | 80.8% (active) |
| O=C([O-])CC(=O)[O-].[Cu+2].[OH3+].[OH3+] | 24.9% (inactive) | 11.2% (inactive) | 12.2% (inactive) | -19.6% (inactive) | -9.35% (inactive) | 6.1% (inactive) |
| CC([NH-])C[NH-].[NH2-].[NH2-].[Pt+4] (stereo not given) | 17.1% (inactive) | -5.65% (inactive) | -10.3% (inactive) | -6.25% (inactive) | 5.8% (inactive) | -12.3% (inactive) |
| CCCC(C)COC(=O)Cc1ccccc1 (stereo not given) | 18.3% (inactive) | 18.2% (inactive) | 9.55% (inactive) | -27.9% (inactive) | 4.3% (inactive) | 15.2% (inactive) |
| CC(=O)C1(c2ccccc2)CCNCC1 | -1% (inactive) | -13.1% (inactive) | 10.6% (inactive) | 11.9% (inactive) | -3.9% (inactive) | -3.35% (inactive) |
| CC1CN(C2CCCCC2)CO1 (stereo not given) | -0.6% (inactive) | -30.8% (inactive) | 0.8% (inactive) | -10.8% (inactive) | -20.5% (inactive) | -32.2% (inactive) |
| O=C(Nc1ccc(Cl)cc1C(=O)c1ccccc1)c1ccc(Cl)cc1 | -5.95% (inactive) | 10.1% (inactive) | 4.25% (inactive) | -2% (inactive) | 25.9% (inactive) | 9.55% (inactive) |
| CC(C)(C)[SH+]CC[SH+]C(C)(C)C.[C-]#[O+].[C-]#[O+].[C-]#[O+].[C-]#[O+].[Cr] | 13.6% (inactive) | -19.1% (inactive) | -7.25% (inactive) | -4.4% (inactive) | 3.65% (inactive) | 3.35% (inactive) |
| C=CCC1(OC(C)=O)CCC2C3CCC4CC=CCC4(C)C3CCC21C (stereo not given) | -9.9% (inactive) | 4.5% (inactive) | -8.85% (inactive) | -51.4% (inactive) | 1% (inactive) | -9.4% (inactive) |
| O=C(O)c1ccc(Cl)c(Cl)c1.[Ni] | -19.1% (inactive) | -16.4% (inactive) | -4.35% (inactive) | -11.9% (inactive) | -23.4% (inactive) | -19.7% (inactive) |
| O=c1cccc2n1CC1CNC[C@H]2C1 | 16.6% (inactive) | 9.5% (inactive) | 5.8% (inactive) | 7.75% (inactive) | 12.6% (inactive) | -4.85% (inactive) |
| COC(=O)C(N)Cc1ccc(OC)c(N(CCCl)CCCl)c1 (stereo not given) | 17% (inactive) | -0.6% (inactive) | -11.2% (inactive) | 2.8% (inactive) | 3% (inactive) | 6.55% (inactive) |
| Cc1cccc(C)c1[S][Pb][S]c1c(C)cccc1C | -0.6% (inactive) | -3.75% (inactive) | -7.9% (inactive) | -0.75% (inactive) | -2.05% (inactive) | -17.4% (inactive) |
| O=C(c1ccc([N+](=O)[O-])cc1)C1NC1c1ccccc1 (stereo not given) | -24.2% (inactive) | -16.6% (inactive) | 24% (inactive) | -2.65% (inactive) | 22.3% (inactive) | -15.7% (inactive) |
| NC(=O)C(Cl)(Cl)CCl | 14.7% (inactive) | -34.5% (inactive) | -12.4% (inactive) | 1.5% (inactive) | -2.5% (inactive) | 6.65% (inactive) |
| COc1ccc2c(c1O)C13CCN(C)C(C2)C1CCC(O)C3 (stereo not given) | -16.4% (inactive) | 2.95% (inactive) | -11.8% (inactive) | -11.8% (inactive) | -1.7% (inactive) | -20% (inactive) |
| C=CCn1cc2c3c(cccc31)C1CC(C)CN(C)C1C2 (stereo not given) | 34.5% (inactive) | 36% (inactive) | 25% (inactive) | 39.9% (inactive) | 33.6% (inactive) | 28.9% (inactive) |
| CN(C)NP(c1ccccc1)c1ccccc1 | -2.55% (inactive) | -3.8% (inactive) | -5.95% (inactive) | -6.1% (inactive) | -18.2% (inactive) | 1.1% (inactive) |
| CCOC(=O)C(Cc1ccc(N(CCCl)CCCl)cc1)NC(=O)C(N)CO (stereo not given) | -4.05% (inactive) | 17.6% (inactive) | 4.75% (inactive) | -1.3% (inactive) | 12.3% (inactive) | 7.5% (inactive) |

| Compound | growth inhibition [1] | growth inhibition [2] | growth inhibition [3] | growth inhibition [4] | growth inhibition [5] | growth inhibition [6] |
| --- | --- | --- | --- | --- | --- | --- |
| [Cl][Sn]([Cl])([c]1ccccc1)[c]1ccccc1 | 0.95% (inactive) and 97.1% (active) | 29.9% (inactive) and 96.2% (active) | 41.5% (inactive) and 95.1% (active) | -35.4% (inactive) and 95.2% (active) | 48.4% (inactive) and 95.8% (active) | 51% (inactive) and 97.2% (active) |
| CCCCOC(=O)c1ccccc1N | -4.3% (inactive) | -15.5% (inactive) | -4.2% (inactive) | -1.85% (inactive) | 0.2% (inactive) | -3.6% (inactive) |
| CC[CH2][Sn](=[O])[c]1ccccc1 | 61.6% (inactive) | 72% (active) | 57.1% (inactive) | 42.3% (inactive) | 50.6% (inactive) | 78.2% (active) |
| O=C(O)CC1NCc2cc3ccccc3nc21 (stereo not given) | 6.4% (inactive) | -13.2% (inactive) | -17.2% (inactive) | 10% (inactive) | -0.8% (inactive) | 16.6% (inactive) |
| CSCC(NP1(=O)SC(NN=C2CCCCC2)=NC1(C)C)C(=O)O (stereo not given) | 12.2% (inactive) | 3.95% (inactive) | 2% (inactive) | -5.5% (inactive) | -0.15% (inactive) | 18.6% (inactive) |
| [Cr+3].[NH-]CC[NH-].[NH-]CC[NH-].[NH-]CC[NH-].[O-][Cl+3]([O-])([O-])O | 19.2% (inactive) | 1.2% (inactive) | 1.05% (inactive) | -5.15% (inactive) | 1% (inactive) | -1.8% (inactive) |
| CC(=O)OC1(C)CC(C)C(=O)C(C(O)CC2CC(=O)NC(=O)C2)C1 (stereo not given) | 92.8% (active) | 94.3% (active) | 93.7% (active) | 92.2% (active) | 93.3% (active) | 92.3% (active) |
| Cc1nc(N)sc1S(=O)(=O)F | -41.9% (inactive) | -29.7% (inactive) | -21.6% (inactive) | -14.1% (inactive) | -29.4% (inactive) | -5.15% (inactive) |
| CN1CC=C(c2cccn2C)CC1 | -24.2% (inactive) | -24.9% (inactive) | -6.45% (inactive) | 4.05% (inactive) | -10.4% (inactive) | -37.8% (inactive) |
| CNC(=O)Oc1ccc(C=Nc2cccc([N+](=O)[O-])c2)cc1 | 2.9% (inactive) | 37.4% (inactive) | 14.7% (inactive) | 0.65% (inactive) | 34.9% (inactive) | 32.5% (inactive) |
| CC1(C)SC2C(NC(=O)Cc3ccccc3)C(=O)N2C1C(=O)O (stereo not given) (tested in a mixture with another compound) | 2.2% (inactive) | 0.85% (inactive) | 13.5% (inactive) | -2.3% (inactive) | -12.3% (inactive) | -11.7% (inactive) |
| CCCCCOP(=O)(OCCCCC)C(=O)Nc1ccc([N+](=O)[O-])cc1 | -12.9% (inactive) | 4.85% (inactive) | -5.25% (inactive) | -3.2% (inactive) | -1.8% (inactive) | 10.9% (inactive) |
| CC(=O)OC1CCC2(C)C3CCC4(C)C(Oc5ccccc5)CCC4C3CC(Br)C2(O)C1 (stereo not given) | -48% (inactive) | -29.9% (inactive) | -35.9% (inactive) | 2.75% (inactive) | -31.6% (inactive) | -43% (inactive) |
| c1ccc2c(c1)CN1Cc3ccccc3C2C1 | 6.6% (inactive) | -12.3% (inactive) | -13.5% (inactive) | -13.7% (inactive) | 2.65% (inactive) | -6.35% (inactive) |
| CCCC(C)C1(C)C(=O)NC(=O)N(C)C1=O (stereo not given) | 4.35% (inactive) | 18.1% (inactive) | 0.15% (inactive) | 11.8% (inactive) | 1.05% (inactive) | -11.9% (inactive) |
| CC(C)CCCC(C)C1CCC2C3CC=C4CC(OC(=O)CN5CC5)CCC4(C)C3CCC12C (stereo not given) | -0.3% (inactive) | -2.65% (inactive) | -4.85% (inactive) | -6.85% (inactive) | 18.8% (inactive) | 3.2% (inactive) |
| O=[N+]([O-])c1cc(-c2ccc([As](=O)(O)O)cc2)ccc1[As](=O)(O)O | 2.5% (inactive) | 4.4% (inactive) | -40% (inactive) | 9.5% (inactive) | -22% (inactive) | -4.15% (inactive) |
| CCCCOP(=O)(OCCCC)OC(C)C(C)=O (stereo not given) | -0.15% (inactive) | 2.75% (inactive) | 5.6% (inactive) | 0.45% (inactive) | 5.15% (inactive) | -2.05% (inactive) |
| O=C(SCC(NSc1ccccc1[N+](=O)[O-])C(=O)O)c1ccccc1 (stereo not given) | 88.5% (active) | 56.6% (inactive) | 75.4% (active) | 8.45% (inactive) | 6.5% (inactive) | 47.9% (inactive) |
| C#CCN1C(=O)CN2C(Cl)(Cl)C2(c2ccccc2)c2cc(Cl)ccc21 (stereo not given) | 20.1% (inactive) | 16.1% (inactive) | -13.4% (inactive) | -1.8% (inactive) | 3.35% (inactive) | 37.6% (inactive) |
